From PubChem BioAssay
G9a inh – inhibitors of human histone lysine methyltransferase G9a. G9a H3K9 monomethylation, AlphaScreen, 2 h. Potency, µM (highest dose often 102 µM), inactives show top-dose activity, negative = inhibition, most hits filed as inhibitors. 8.8% of 350,000 active; further: potency means the concentration at half of the fitted maximal effect; nearly all actives have a fitted effect of over 75% in size
Target sequence (Q96KQ7 913-1193 limits assumed): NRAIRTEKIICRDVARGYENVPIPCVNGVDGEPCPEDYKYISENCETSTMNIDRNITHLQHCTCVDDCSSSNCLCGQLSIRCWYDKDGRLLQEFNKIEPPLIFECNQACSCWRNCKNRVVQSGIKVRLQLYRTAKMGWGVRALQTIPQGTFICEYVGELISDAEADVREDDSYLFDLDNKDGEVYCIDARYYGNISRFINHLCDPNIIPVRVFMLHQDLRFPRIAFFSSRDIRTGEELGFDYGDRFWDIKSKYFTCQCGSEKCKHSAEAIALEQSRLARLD
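Readings reflect AlphaScreen signal from monomethyl-H3K9 antibody detection. HMT at 20 nM; substrate b-H3K9 500 nM; cofactor SAM 20 uM; 2 h RT reaction; compounds tested as titrations in qHTS with 15 min preincubation.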
Tau ThT inhib – tau fibrillization inhibition (ThT binding). P10636. recombinant tau K18 P301L, heparin-induced fibrillization, ThT fluorescence. Potency, µM (doses to about 57.4 µM), for the others: at the highest dose activity, negative = inhibition, usual class: inhibitors. 2.1% of 270,000 active; further: potency means the concentration at half of the fitted maximal effect; nearly all actives have a fitted effect of over 55% in size
Target sequence (P10636 561-689 P618L limits assumed): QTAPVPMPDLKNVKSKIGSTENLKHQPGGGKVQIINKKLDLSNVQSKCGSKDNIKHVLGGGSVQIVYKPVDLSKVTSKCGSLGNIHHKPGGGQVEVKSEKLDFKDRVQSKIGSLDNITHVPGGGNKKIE
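Tau K18 P301L fragment (15 uM unlabeled plus 0.24 uM Alexa 594-labeled) in 100 mM sodium acetate pH 7 with compound, fibrillization induced by 20 uM heparin for 6 hr at 37 C. Thioflavin T (30 uM) added, fluorescence read after 1 hr (ex 450, em 510 nm).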
Sfp PPTase inh – inhibitors of Bacillus subtilis Sfp phosphopantetheinyl transferase | Q9F4F7 | Biochemical Sfp PPTase activity, qHTS | Potency, µM, for inactives: largest response in the series, negative = inhibition, usual class: inhibitors | 3.5% of 310,000 active | AID 1490;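 further: the enzyme is Sfp with the accession as filed and its product quenches rhodamine fluorescence; potency means the concentration at half of the fitted maximal effect; 0% = enzyme reaction without inhibitor and -100% = no enzyme wells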
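Compounds were incubated with enzyme (final 15 nM) for 15 min at room temperature before substrate addition started the reaction. Fluorescence at 525 nm excitation, 598 nm emission was recorded immediately and after 30 minutes.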
Tau fluor counter – counter-screen for tau fibril formation inhibitors. tau K18 P301L Alexa594 fluorescence, heparin fibrillization. Potency, µM (titrated, usually from 57.7 µM), inactives show top-dose activity change, negative = decrease. 0.93% of 280,000 active. AID 1463; further: potency means the concentration at half of the fitted maximal effect; nearly all actives have a fitted effect of over 55% in size
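Human tau K18 P301L (15 uM unlabeled, 0.24 uM Alexa 594-labeled) in 100 mM sodium acetate pH 7 with 20 uM heparin, 6 hr at 37 C. ThT 30 uM added, 1 hr ambient; Alexa 594 FP and total fluorescence read at 555/632 nm.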
FBPA coupling cs – inhibits coupling enzyme system, counter-screen for aldolase hits | 0.67% of 290,000 active | activity change, negative = inhibition, % at 58.2 µM, hits read low | coupling enzyme system counterscreen, AmpLite Red fluorescence | AID 2472; in the data active means activity change below about -30%
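Compounds tested against the coupling enzymes alone at 57.5 uM final; readout was AmpLite Red fluorescence (525/598 nm) after 20 min at RT.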
Tau fibril FP – inhibitors of human tau fibril formation | 0.39% of 280,000 active | P10636 | Potency, µM (doses to about 57.7 µM), without a hit: at the top dose activity, negative = inhibition, actives largely listed as inhibitors | K18 P301L tau heparin fibrillization, Alexa594 FP, 6 h | AID 1468; further: potency means the concentration at half of the fitted maximal effect; nearly all actives have a fitted effect of over 55% in size
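Steps: dispense K18 P301L tau (15 uM plus 0.24 uM Alexa 594 tracer, final) in pH 7 sodium acetate; add compound; add heparin (20 uM final); incubate 6 hr, 37 C; add ThT (30 uM final); after 1 hr ambient, read FP.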
* marks the source's active call; other numbers are inactive results; ? = inconclusive; . = not tested or not shown; [ ] = remark or other dose. The list is not random: actives were taken first. Their share in the collection is about 11%. Unless noted, the call rests on the fitted dose curve; in most records, active means well fitted curve in the direction sought with a large enough effect; inconclusive means small, poorly fitted or top-dose-only effect, or another doubt; inactive means no such curve, though single readings can be large; an effect the other way counts as inactive or inconclusive. Unless noted, on the % scale 0 is the no-effect control and ±100 the full control effect.

SMILES	G9a inh	Tau ThT inhib	Sfp PPTase inh	Tau fluor counter	FBPA coupling cs	Tau fibril FP
CN(CC(=O)Nc1cccc(F)c1)C(=O)c1cccc(N2C(=O)CCC2=O)c1	23%[59 µM]	.	.	.	.	.
CCCCCCn1c(-c2ccco2)nc2oc3cc(OC)ccc3c(=O)c2c1=O	20µM*	-2%	5%	0%	1	0%
COCCNC(=S)N(CCc1c(C)[nH]c2ccc(F)cc12)Cc1ccc(C)cc1	-3%	.	13%	.	1	.
Cc1ccc(NC(=S)N(CCN(C)C)Cc2cccs2)c(C)c1	40µM*	-8%	32µM*	-9%	-1	8%
C#CCOCCOCCOCCNc1nc(N2CCOCC2)nc(N2CCN(C(=O)[C@H](CCC(=O)O)n3cc(C(N)Cc4ccc(O)cc4)nn3)CC2)n1 (stereo partly specified)	3%[12.7 µM]	3%	?	1%	-2	5%
CCC(CC)c1nnc(NC(=O)c2ccc(N3CCCCC3)c([N+](=O)[O-])c2)s1	?	14%	11%	13%	2	8%
Cc1cc(/C=C(/C#N)c2nc3ccccc3[nH]2)c(C)n1-c1cc(C(=O)O)cc(C(=O)O)c1	13µM*	?	0%	-10%	-4	-4%
O=C(CCN1CCN(c2ccccc2F)CC1)c1ccc(Br)cc1	3.2µM*	-26%	-26%	-17%	3	-11%
Cc1ccc(N2C(=O)C3C4C=CC(CNC(=S)N5CCN(c6cccc(C)c6)C(C)C5)(O4)C3C2=O)cc1 (stereo unspecified)	2µM*	-17%	20µM*	8%	3	9%
O=C(c1cnc(N2CCN(c3ncccn3)CC2)c2ccccc12)N1CCN(c2ncccn2)CC1	27%[12.7 µM]	-18%	0%	-2%	3	1%
COc1cc(C(=S)N2CCN(C(c3ccccc3)c3ccccc3)CC2)cc(OC)c1O	7.9µM*	.	16µM*	.	-3	.
COc1ccc2c(c1)C(=O)[C@H](OC(=O)NS(=O)(=O)c1ccc(C)cc1)[C@@H](c1ccc(OC)c(Br)c1)O2	.	-5%	18%	-2%	1	-2%
CC(C)[C@@H]1N[C@]2(C(=O)Nc3ccccc32)[C@@H]2C(=O)N(c3cccc(C(F)(F)F)c3)C(=O)[C@@H]21	50µM*	-6%	19%	-13%	0	-6%
O=C(CSc1nc2c(oc3ccccc32)c(=O)[nH]1)Nc1cccc(Cl)c1	3%[59 µM]	5%	.	-2%	.	-17%
CCCC(=O)Nc1ccc(C(=O)NCc2ccccc2Cl)cc1	11%[59 µM]	-3%	15%	-11%	1	-3%
NC1=NN=C(c2ccc3c(c2)OCCO3)CS1	?	?	79µM*	-17%	-3	2%
CCOc1ccc(NC(=S)NNC(=O)c2cc(Br)ccc2Cl)cc1	45µM*	?	-11%	-22%	-1	3%
COc1ccc(CN(C)CC(=O)Nc2ccccc2C(F)(F)F)cc1	60%	5%	6%	-1%	-1	5%
COc1ccc(N2C(=O)CC(Nc3cccc(C(C)=O)c3)C2=O)cc1OC (stereo unspecified)	18µM*	-13%	3%	-5%	-3	2%
O=C(CC(Nc1cccc(Cl)c1Cl)C(=O)OCC(=O)c1cccs1)c1ccccc1 (stereo unspecified)	14%[59 µM]	3%	56µM*	-22%	0	?
COc1ccccc1-n1c(CNC(=O)c2ccc(S(=O)(=O)N3CCOCC3)cc2)n[nH]c1=S	8.9µM*	-10%	-22%	-7%	6	4%
CC1CCCN(C(=O)CN2CCN(C(=O)c3ccco3)CC2)C1 (stereo unspecified)	25µM*	0%	4%	10%	1	11%
CC(=O)Nc1ccc(NC(=O)CCCc2c[nH]c3ccccc23)cc1	-6%	?	3%	-8%	3	9%
COC(=O)CCCC[C@H]1SC[C@H]2NC(=O)N[C@]21O	2.2µM*	?	40µM*	-8%	-1	-8%
Cc1ccc(S(=O)(=O)/N=C(/NC(=S)Nc2cccc(C)c2)c2ccccc2)cc1	?	?	50µM*	-10%	1	-10%
SMILES	G9a inh	Tau ThT inhib	Sfp PPTase inh	Tau fluor counter	FBPA coupling cs	Tau fibril FP
O=C(c1cccc(S(=O)(=O)N2CCOCC2)c1)N1CCN(Cc2ccc3c(c2)OCO3)CC1	40µM*	-1%	7%	-4%	2	-3%
O=C(Nc1nc2ccc3ccccc3c2s1)c1ccc(N2CCCCC2)c([N+](=O)[O-])c1	-9%	4µM*	1%	-19%	0	3%
COC(=O)C1=C(C)N(Cc2ccccc2)C(=NCC2CC2)N[C@H]1c1ccccc1	-4%[12.7 µM]	.	12%	.	0	.
CCOC(=O)c1c(C)n(S(=O)(=O)c2ccc(C)cc2)c2ccc(NS(=O)(=O)c3ccc(C)cc3)cc12	7%[59 µM]	-1%	.	?	.	?
O=C(CSc1nnc(-c2cccs2)n1-c1ccccc1)c1ccc2c(c1)OCCO2	40µM*	-8%	-7%	1%	1	2%
COc1ccc2nc(NC(=O)CN3C(=O)NC4(CCCCC4)C3=O)sc2c1	.	.	-6%	.	.	.
CCc1ccc2oc(=O)cc(CN3CCN(c4ccc(F)cc4)CC3)c2c1	50µM*	?	7%	-16%	2	-4%
COC(=O)CN1C(=O)[C@H]2[C@@H](c3ccc(C)o3)N3C(=O)CN(Cc4ccc(-c5ccccc5)cc4)C(=O)[C@@]3(C)[C@H]2C1=O	40µM*	.	13µM*	.	-1	.
COc1ccc2[nH]c(=O)c(CN(Cc3ccccc3OC)Cc3nnnn3CC3CCCO3)cc2c1 (stereo unspecified)	-8%	-6%	?	-9%	-25	4%
COc1ccc(C2C(C(=O)Nc3ccccc3)=C(C)Nc3nc(-c4ccccc4)nn32)cc1OC (stereo unspecified)	-1%[59 µM]	-4%	.	-17%	.	-8%
COc1nccnc1NS(=O)(=O)c1ccc(NC(=S)NC(=O)c2ccccc2)cc1	40µM*	-2%	-4%	-1%	3	5%
CCn1nc(C)c2c(-c3ccccc3)cc(=O)n(C(C)C(=O)Nc3ccc(OC)c(OC)c3)c21 (stereo unspecified)	10%[59 µM]	?	.	-23%	.	3%
O=C1c2ccccc2C(=O)N1CC(O)COCc1ccccc1 (stereo unspecified)	2%[0.501 µM]	6%	-3%	5%	-4	-2%
Cc1sc2c(c1C)CN(C(C)(C)C)CN2C(=O)c1ccccc1	50µM*	-17%	-7%	-17%	3	0%
COc1ccccc1CNC(=O)C(=O)Nc1ccc(C(=O)N2CCC(C)CC2)cc1	15%	.	4%	.	4	.
O=C(Cn1cc(SCc2c(F)cccc2Cl)c2ccccc21)N1CCCCCC1	4%[59 µM]	-6%	.	-14%	.	9%
CSC(N)=NCCCC(N)C(=O)O (stereo unspecified)	.	0%	10%	-3%	2	-1%
Cc1cc(O)c(C(c2ccccc2)N2CCN(c3ccccc3)CC2)c(=O)n1Cc1ccco1 (stereo unspecified)	?	?	.	-1%	.	-10%
C=C(c1ccccc1Cl)[n+]1ccccc1	-1%	.	16%	.	1	.
CC(C)(C)c1ccc(C(=O)N2CCN(S(=O)(=O)c3ccc(Br)s3)CC2)cc1	29%[12.7 µM]	.	.	.	.	.
Cc1ccc(C)c(N2CCN(C(=O)CCn3c(=O)[nH]c4ccccc4c3=O)CC2)c1	-12%[59 µM]	-14%	.	-18%	.	5%
CCCOc1ccc(C(=O)CCNC(Cc2c[nH]c3ccccc23)C(=O)O)cc1 (stereo unspecified)	7.9µM*	.	?	.	4	.
